Screening data as filed in PubChem BioAssay.
Bim-Mcl-1 – inhibitors of Bim peptide binding to Mcl-1, primary screen, biochemical, bead-based flow cytometry, multiplex; Induced myeloid leukemia cell differentiation protein Mcl-1 (Homo sapiens), Q07820; Bim peptide-Mcl-1 binding; inhibition, % at 10 µM; hit rate 0.1% among 190,000; AID 1009, 2008; in the data active = inhibition above about 40%
Target sequence (Q07820 whole entry, looked up): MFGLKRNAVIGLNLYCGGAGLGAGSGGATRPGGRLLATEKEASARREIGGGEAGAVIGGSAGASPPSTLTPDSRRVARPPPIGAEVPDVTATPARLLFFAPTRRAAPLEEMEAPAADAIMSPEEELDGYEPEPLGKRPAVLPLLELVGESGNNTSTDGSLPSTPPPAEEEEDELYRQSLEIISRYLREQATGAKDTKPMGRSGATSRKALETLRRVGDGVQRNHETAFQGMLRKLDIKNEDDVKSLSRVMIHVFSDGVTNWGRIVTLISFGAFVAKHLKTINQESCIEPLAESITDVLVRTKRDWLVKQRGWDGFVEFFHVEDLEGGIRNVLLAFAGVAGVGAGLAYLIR
Mcl1-Bid inh – Mcl-1/Bid binding inhibitors, primary screen, biochemical, TR-FRET, 1536-well. Induced myeloid leukemia cell differentiation protein Mcl-1 (Homo sapiens), Q07820. TR-FRET Mcl-1/Bid-Dy647 peptide binding. inhibition, % at 21.7 µM. hit rate 0.97% among 220,000. AID 1021, 2008;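 active = compounds that cut the binding signal by more than half at the single screening dose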;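 note: His-tagged Mcl-1 with europium anti-His antibody binding Bid BH3 peptide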
zVAD death inh – inhibitors of zVAD-triggered necroptosis, primary screen, L929 cells; L929 zVAD necroptosis rescue, ATP luminescence, 24 h; with zVAD 60 µM; viability rescue, % at 10 µM; hit rate 0.38% among 220,000; AID 1377, 2008;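 active = activation, scaled between plate controls, above about 75%, limit read from the data; inactive = activation under that limit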
TNF necrop inh – inhibitors of TNF-alpha triggered necroptosis, primary screen, cell-based, Jurkat FADD-/-, single concentration. Jurkat FADD-/- TNF necroptosis rescue, ATP luminescence, 24 h; 0 = TNF only, 100 = no-TNF cells. activation (protection from cell death), % at 10 µM. hit rate 0.068% among 220,000. AID 463075, 2010;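 active = activation, meaning protection from cell death, of at least 50% relative to plate controls; inactive = activation below 50%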;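 note: necroptosis triggered by 40 ng/mL TNF-alpha added together with compound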
Mcl1-Noxa inh – Mcl-1/Noxa binding inhibitors, primary screen, biochemical, TR-FRET, 1536-well; TR-FRET Mcl-1/Noxa peptide binding, 2 h; inhibition, % at 21.7 µM; AID 1022, 2008; hit rate 1.5% among 220,000; Induced myeloid leukemia cell differentiation protein Mcl-1 (Homo sapiens), Q07820;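 active = compounds that cut the protein-peptide binding signal by more than 50% relative to plate controls in a single-dose test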;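 note: His-tagged Mcl-1 with rhodamine Noxa BH3 peptide and terbium anti-His antibody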
MCL1 BIM primary – inhibitors of MCL1 binding to BIM-BH3, primary screen, biochemical, fluorescence polarization. inhibition, % at 10.9 µM. GST-MCL1 / FITC-Bim-BH3 fluorescence polarization. Induced myeloid leukemia cell differentiation protein Mcl-1 (Homo sapiens), Q07820. hit rate 0.68% among 320,000;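 active = inhibition above the mean inhibition of all tested compounds plus 3 SD, set per campaign, cut at about 40% in these data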;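 note: higher means more loss of mP so more displacement of Bim peptide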
Bcl-xL conf – Bcl-xL inhibitors blocking Bim BH3 binding, confirmation, counter-screen for MCL1 inhibitor project, biochemical, fluorescence polarization; AID 2166, 2009; GST-Bcl-xL / FITC-Bim BH3 peptide FP binding; hit rate 54% among 1,700; shares compounds with MCL1 BIM primary; inhibition, % at 10.9 µM;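 active = inhibition above a cutoff equal to the mean inhibition of all tested compounds plus 3 SD, cut at about 30% in these data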
MCL1 inh confirm – inhibitors of MCL1 binding to BIM-BH3, confirmation, biochemical, fluorescence polarization, triplicate; GST-MCL1 / FITC-Bim-BH3 fluorescence polarization; AID 2168, 2009; hit rate 61% among 1,700; shares compounds with MCL1 BIM primary; inhibition, % at 10.9 µM;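 active = inhibition above the average of all tested compounds plus 3 SD, cut at about 40% in these data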
Hits are given with their value; – = inactive; · = not tested or not shown; + = active, no number. A selection: hits, their analogues and other compounds. The true share with any hit is near 2.4%.

SMILES | Bim-Mcl-1 | Mcl1-Bid inh | zVAD death inh | TNF necrop inh | Mcl1-Noxa inh | MCL1 BIM primary | Bcl-xL conf | MCL1 inh confirm
COc1ccccc1N(CC(=O)NCc1ccco1)S(=O)(=O)c1ccc(C)cc1 | · | · | · | · | · | 46.7 | 33.1 | 79.0
N#Cc1c(=O)c2nc(NCCCO)ncc2n2c(=O)c3ccccc3[nH]c12 | – | – | – | – | – | – | · | ·
CCN(Cc1ccccc1)S(=O)(=O)c1c(C)[nH]c(C)c1C(=O)N1CCCC1 | · | · | · | · | · | – | · | ·
CSc1nnc(-c2ccco2)c(-c2ccco2)n1 | – | – | – | – | 78.4 | 42.5 | – | 55.6
CCC(C)NC(=O)CSc1nnc(-c2c[nH]c3ccccc23)o1 (stereo not given) | – | – | – | – | – | – | · | ·
CCOC(=O)C1=C(C)NC(C)=C(C(=O)OCC)C1C(=O)OCC(=O)NC(C)C | – | – | – | – | – | – | · | ·
O=S(=O)(c1cccc2nonc12)N1CCCCC1 | · | · | · | · | · | – | · | ·
CCCn1cc(CN2CCC(Oc3ccc(C(=O)N4CCCC4)cc3)CC2)c(C)n1 | · | · | · | · | · | – | · | ·
NC(=O)NC(CC(=O)NCCc1ccc(S(N)(=O)=O)cc1)c1ccccc1Cl (stereo not given) | · | – | – | – | – | – | · | ·
O=S(=O)(Nc1nc(SCc2ccc(Cl)cc2)n[nH]1)c1ccccc1 | · | – | – | – | – | – | · | ·
Cc1cccc(C)c1NC(=O)CSc1nnc(-c2ccco2)c(-c2ccco2)n1 | – | – | – | – | 101.6 | 95.8 | – | –
O=C(Cc1ccccc1)Nc1ccccc1N1CCOCC1 | – | – | – | – | – | – | · | ·
Nc1ncc(-c2ccccc2)c(-c2ccc(O)cc2O)n1 | · | · | · | · | · | 51 | – | –
Nc1ccc2nc3c(=O)n(CCc4ccccc4)c(=O)[nH]c3nc2c1 | · | – | – | – | – | + | 182 | +
COc1ccc(/C=C2\CCCc3c2nc2ccccc2c3C(=O)O)cc1OC | · | – | – | – | – | 159.1 | 170.0 | 190.6
COC(=O)c1ccccc1NC(=O)C/C(C)=N/NC(=O)Cc1ccc(Cl)cc1 | · | · | · | · | · | 53.4 | – | –
CC(C)(C)c1ccc(C(=O)Nc2cccc3ncccc23)cc1 | · | · | · | · | · | 90 | 116 | 143
Cn1cncc1C#Cc1ccc2cc(CCO)oc(=O)c2c1 | · | · | · | · | · | – | · | ·
CCOc1ccc(N2CSC3=C(C#N)C(c4ccco4)CC(=O)N3C2)cc1 (stereo not given) | – | – | – | – | – | 78 | – | 63
O=C(N/N=C/c1ccc(-c2ccccc2C(=O)O)o1)c1cccs1 | – | – | – | – | 79.3 | 70.8 | 39.8 | 72.9
Brc1cnc2nc(SC/C=C/c3ccccc3)[nH]c2c1 | · | – | – | – | – | – | · | ·
CC(C)Sc1nc(N2CCOCC2)c2c(c1C#N)CC(C)(C)N(C)C2 | – | – | – | – | – | 50.3 | – | –
CC(C)c1ccc(N2C(=O)/C(=C/N(C)C)SC2=S)cc1 | · | – | – | – | – | + | + | +
CC1CCN(CCCNC(=O)Cn2ncc3c([nH]c4ccccc43)c2=O)CC1 | · | · | · | · | · | – | · | ·
CCc1ccc(C(=O)Cc2cc3cccc(OC)c3oc2=O)cc1 | · | · | · | · | · | – | · | ·
